Results: the supplement of paper PMC10849652
Of roughly 7,900 targets only a part is listed; those with a hit were picked by preference. About 0.6% of all pairs of compound and target were hits.

Assays:
Test in all cases: log2 fold change, soluble protein after heating vs DMSO (PISA); higher = thermal stabilisation; K562 cells, 10 uM, 30 min; active = over 0.2 and 3.5 SD of the protein, either way, in both replicates (recomputed)
[1] = compound: CN1CCN(CCOc2cc(OC3CCOCC3)c3c(Nc4c(Cl)ccc5c4OCO5)ncnc3c2)CC1 [saracatinib]
Summary of the method: (§1)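 K562 cells at 2×10^6 cells/mL were treated for 30 min with 10 μM compound, and aliquots were heated for 3 min over 48°C-58°C before pooling. Extraction used PBS with 0.5% NP-40 at 4°C, and soluble protein was the supernatant after 21,000xg for 90 min, measured by TMTpro 16plex LC-MS/MS with channel sums equalised. Thermal stability values, relative to control samples and from duplicates, are log2 fold changes.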

[2] = compound: CN1CCN(c2nc(C3=C(c4c[nH]c5ccccc45)C(=O)NC3=O)c3ccccc3n2)CC1 [sotrastaurin]
Summary of the method: as §1

[3] = compound: CN1CC[C@H](c2c(O)cc(O)c3c(=O)cc(-c4ccccc4Cl)oc23)[C@H](O)C1 [alvocidib]
Summary of the method: as §1

[4] = compound: CN1CCc2c(c3ccccc3n2Cc2ccc(C(=O)NO)cc2)C1 [Tubastatin A]
Summary of the method: as §1

[5] = compound: CNC(=O)C1=CC=CC=C1NC2=NC(=NC=C2Cl)NC3=C(C=C(C=C3)N4CCOCC4)OC
Summary of the method: as §1

[6] = compound: CNC(=O)c1ccc(Nc2ncc(C(F)(F)F)c(NCc3nccnc3N(C)S(C)(=O)=O)n2)cc1 [defactinib]
Summary of the method: as §1

[7] = compound: CNCc1ccc(-c2[nH]c3cc(F)cc4c3c2CCNC4=O)cc1 [rucaparib]
Summary of the method: as §1

[8] = compound: CNc1nc(-c2ccc3c(N)n[nH]c3c2)cc(N2C[C@@H](C(=O)NC3CCCCC3)CC[C@H]2C)n1
Summary of the method: as §1

[9] = compound: COC(=O)N[C@@H](C)CNc1nccc(-c2cn(C(C)C)nc2-c2cc(Cl)cc(NS(C)(=O)=O)c2F)n1 [encorafenib]
Summary of the method: as §1

[10] = compound: COC(=O)[C@H](CCSC)NC(=O)C1=C(C=C(C=C1)NC[C@H](CS)N)C2=CC=CC=C2
Summary of the method: as §1

Measured: log2 fold change

TMEM173 (UniProt Q86WV6)
inactive: [1] -0.002 | [2] -0.023 | [3] -0.07 | [4] 0.03 | [5] 0.014 | [6] -0.055 | [7] -0.078 | [8] 0.034 | [9] 0.062 | [10] -0.005

TMEM87B (UniProt Q96K49)
UniProt Q96K49, sequence (Q96K49 whole entry, looked up): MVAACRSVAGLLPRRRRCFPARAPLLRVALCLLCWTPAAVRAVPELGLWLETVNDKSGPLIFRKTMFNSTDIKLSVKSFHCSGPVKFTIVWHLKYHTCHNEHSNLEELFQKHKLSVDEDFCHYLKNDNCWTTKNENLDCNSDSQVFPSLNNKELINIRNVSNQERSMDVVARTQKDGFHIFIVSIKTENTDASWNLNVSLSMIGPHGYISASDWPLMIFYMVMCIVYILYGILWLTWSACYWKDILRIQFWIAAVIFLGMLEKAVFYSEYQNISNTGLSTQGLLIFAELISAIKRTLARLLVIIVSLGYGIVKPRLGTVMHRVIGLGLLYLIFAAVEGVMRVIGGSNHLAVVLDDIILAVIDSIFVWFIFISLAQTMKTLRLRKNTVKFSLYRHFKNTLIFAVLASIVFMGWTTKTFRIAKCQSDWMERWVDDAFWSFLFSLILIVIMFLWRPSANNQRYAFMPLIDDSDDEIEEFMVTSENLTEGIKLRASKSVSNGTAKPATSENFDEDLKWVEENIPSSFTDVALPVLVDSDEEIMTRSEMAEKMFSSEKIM
inactive: [1] -0.072 | [2] 0.013 | [3] -0.046 | [4] -0.099 | [5] -0.019 | [6] 0.044 | [7] -0.016 | [8] -0.123 | [9] 0.03 | [10] 0.149

XPO1 (UniProt O14980)
UniProt O14980, sequence (O14980 whole entry, looked up): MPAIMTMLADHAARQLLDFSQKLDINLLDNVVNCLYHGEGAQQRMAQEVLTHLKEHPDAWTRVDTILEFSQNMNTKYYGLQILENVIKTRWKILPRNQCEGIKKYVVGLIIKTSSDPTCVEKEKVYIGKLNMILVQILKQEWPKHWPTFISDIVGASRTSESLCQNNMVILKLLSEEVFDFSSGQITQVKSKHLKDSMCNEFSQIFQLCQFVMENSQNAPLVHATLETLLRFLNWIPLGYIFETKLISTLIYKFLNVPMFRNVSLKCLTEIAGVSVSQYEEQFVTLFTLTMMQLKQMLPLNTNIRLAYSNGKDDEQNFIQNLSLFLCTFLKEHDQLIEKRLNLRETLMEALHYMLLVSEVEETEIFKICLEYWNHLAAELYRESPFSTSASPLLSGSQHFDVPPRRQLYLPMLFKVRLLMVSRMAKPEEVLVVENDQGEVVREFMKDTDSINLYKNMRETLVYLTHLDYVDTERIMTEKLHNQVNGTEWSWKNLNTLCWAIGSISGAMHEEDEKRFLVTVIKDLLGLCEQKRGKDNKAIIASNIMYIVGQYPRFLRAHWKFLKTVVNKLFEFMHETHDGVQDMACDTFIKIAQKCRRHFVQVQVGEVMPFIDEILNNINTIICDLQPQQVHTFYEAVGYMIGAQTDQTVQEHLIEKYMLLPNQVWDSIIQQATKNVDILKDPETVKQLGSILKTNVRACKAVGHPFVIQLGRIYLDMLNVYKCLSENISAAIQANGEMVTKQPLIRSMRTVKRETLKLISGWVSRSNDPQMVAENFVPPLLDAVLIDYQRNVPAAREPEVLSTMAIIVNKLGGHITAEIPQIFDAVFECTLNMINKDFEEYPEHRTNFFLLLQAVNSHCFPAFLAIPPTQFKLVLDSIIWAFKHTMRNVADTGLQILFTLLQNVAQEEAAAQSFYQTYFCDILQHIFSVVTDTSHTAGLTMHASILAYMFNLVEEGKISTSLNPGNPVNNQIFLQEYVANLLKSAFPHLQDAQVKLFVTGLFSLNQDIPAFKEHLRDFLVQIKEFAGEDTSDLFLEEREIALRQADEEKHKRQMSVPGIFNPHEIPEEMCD
inactive: [1] 0.003 | [2] -0.088 | [3] -0.096 | [4] 0.001 | [5] -0.028 | [6] -0.093 | [7] -0.012 | [8] 0.02 | [9] 0.094 | [10] -0.041

TOP2A isoform 4 (UniProt P11388)
UniProt P11388, sequence (P11388 whole entry, looked up): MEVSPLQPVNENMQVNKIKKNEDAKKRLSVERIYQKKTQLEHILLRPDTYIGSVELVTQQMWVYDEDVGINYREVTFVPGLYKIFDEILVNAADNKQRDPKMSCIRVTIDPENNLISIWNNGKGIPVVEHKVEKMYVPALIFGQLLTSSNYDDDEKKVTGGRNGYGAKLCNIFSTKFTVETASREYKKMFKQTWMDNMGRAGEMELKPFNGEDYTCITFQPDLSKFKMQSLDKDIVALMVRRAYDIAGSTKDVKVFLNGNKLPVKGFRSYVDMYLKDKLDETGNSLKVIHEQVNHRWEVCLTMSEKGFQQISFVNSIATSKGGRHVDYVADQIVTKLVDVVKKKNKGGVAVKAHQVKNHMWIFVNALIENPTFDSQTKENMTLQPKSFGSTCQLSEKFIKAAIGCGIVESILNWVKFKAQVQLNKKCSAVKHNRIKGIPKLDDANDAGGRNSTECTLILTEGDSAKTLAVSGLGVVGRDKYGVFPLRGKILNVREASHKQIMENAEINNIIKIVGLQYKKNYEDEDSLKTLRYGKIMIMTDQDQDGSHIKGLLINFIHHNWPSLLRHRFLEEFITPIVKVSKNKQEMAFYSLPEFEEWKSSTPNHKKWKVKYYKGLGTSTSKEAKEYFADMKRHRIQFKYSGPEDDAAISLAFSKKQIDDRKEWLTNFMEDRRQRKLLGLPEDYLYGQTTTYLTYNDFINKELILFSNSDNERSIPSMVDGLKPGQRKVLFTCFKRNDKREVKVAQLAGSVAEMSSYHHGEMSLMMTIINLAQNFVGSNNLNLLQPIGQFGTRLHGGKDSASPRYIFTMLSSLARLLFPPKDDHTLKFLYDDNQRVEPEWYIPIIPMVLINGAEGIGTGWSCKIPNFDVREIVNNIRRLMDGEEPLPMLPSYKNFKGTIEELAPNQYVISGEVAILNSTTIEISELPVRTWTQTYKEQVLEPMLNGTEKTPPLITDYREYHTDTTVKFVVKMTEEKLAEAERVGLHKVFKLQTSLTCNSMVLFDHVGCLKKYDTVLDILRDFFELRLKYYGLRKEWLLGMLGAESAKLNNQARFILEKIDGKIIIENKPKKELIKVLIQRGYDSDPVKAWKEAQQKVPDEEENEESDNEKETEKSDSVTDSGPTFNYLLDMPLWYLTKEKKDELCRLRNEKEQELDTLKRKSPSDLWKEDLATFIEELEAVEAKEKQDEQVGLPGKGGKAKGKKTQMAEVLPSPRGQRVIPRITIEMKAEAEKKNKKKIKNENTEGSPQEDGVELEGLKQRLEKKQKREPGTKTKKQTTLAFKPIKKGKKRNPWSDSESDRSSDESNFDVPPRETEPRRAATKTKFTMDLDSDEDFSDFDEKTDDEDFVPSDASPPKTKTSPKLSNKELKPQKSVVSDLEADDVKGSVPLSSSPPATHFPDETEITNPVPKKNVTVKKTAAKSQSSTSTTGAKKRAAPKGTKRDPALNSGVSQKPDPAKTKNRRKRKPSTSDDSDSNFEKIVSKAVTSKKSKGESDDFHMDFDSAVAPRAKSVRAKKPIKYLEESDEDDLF
inactive: [1] -0.168 | [2] 0.006 | [3] 0.261 | [4] 0.103 | [5] 0.102 | [6] 0.438 | [7] 0.434 | [8] 0.273 | [9] 0.288 | [10] -0.086

VPS51 (UniProt Q9UID3)
UniProt Q9UID3, sequence (Q9UID3 whole entry, looked up): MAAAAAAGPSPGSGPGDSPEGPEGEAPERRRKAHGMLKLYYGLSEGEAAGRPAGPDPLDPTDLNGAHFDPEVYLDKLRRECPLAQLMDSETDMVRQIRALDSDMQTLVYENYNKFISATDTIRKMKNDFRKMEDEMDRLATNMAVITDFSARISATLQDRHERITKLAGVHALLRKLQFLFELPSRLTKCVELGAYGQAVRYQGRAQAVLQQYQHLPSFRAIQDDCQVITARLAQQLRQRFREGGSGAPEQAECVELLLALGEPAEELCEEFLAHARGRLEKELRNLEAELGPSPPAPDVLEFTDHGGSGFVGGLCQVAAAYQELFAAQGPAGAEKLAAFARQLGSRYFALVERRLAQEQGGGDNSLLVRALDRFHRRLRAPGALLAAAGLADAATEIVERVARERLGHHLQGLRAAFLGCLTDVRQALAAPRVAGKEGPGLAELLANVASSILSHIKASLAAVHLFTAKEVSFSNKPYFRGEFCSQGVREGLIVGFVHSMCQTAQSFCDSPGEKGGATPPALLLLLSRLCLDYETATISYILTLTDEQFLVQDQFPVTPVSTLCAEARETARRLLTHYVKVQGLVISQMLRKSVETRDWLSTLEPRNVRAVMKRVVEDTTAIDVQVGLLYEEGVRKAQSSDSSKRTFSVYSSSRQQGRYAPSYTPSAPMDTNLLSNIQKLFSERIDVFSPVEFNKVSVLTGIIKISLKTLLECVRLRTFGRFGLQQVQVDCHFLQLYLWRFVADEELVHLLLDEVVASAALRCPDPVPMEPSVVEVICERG
inactive: [1] -0.029 | [2] -0.097 | [3] -0.113 | [4] 0.029 | [5] -0.011 | [6] -0.056 | [7] 0.041 | [8] -0.034 | [9] 0.046 | [10] 0.002

VPS41 (UniProt P49754)
inactive: [1] -0.02 | [2] -0.077 | [3] -0.046 | [4] 0.034 | [5] -0.055 | [6] -0.041 | [7] 0.023 | [8] -0.001 | [9] -0.011 | [10] 0.103

UCHL5 (UniProt Q9Y5K5)
UniProt Q9Y5K5, sequence (Q9Y5K5 whole entry, looked up): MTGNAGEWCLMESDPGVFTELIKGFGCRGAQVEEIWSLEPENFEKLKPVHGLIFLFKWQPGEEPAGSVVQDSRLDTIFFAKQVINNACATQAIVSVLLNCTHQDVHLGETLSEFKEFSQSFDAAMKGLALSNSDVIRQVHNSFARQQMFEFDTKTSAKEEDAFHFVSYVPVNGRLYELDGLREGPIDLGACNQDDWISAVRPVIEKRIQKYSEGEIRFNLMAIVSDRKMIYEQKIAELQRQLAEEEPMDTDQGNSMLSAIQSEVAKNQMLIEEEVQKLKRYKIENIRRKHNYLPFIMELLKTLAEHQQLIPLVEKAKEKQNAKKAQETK
inactive: [1] -0.044 | [2] -0.057 | [3] -0.097 | [4] 0.148 | [5] 0.013 | [6] -0.107 | [7] 0.074 | [8] -0.001 | [9] 0.091 | [10] -0.028

TTI1 (UniProt O43156)
inactive: [1] -0.065 | [2] -0.128 | [3] 0.017 | [4] -0.007 | [5] -0.058 | [6] -0.046 | [7] 0.237 | [8] 0.053 | [9] 0.068 | [10] 0.004

WASHC5 (UniProt Q12768)
inactive: [1] 0.007 | [2] -0.02 | [3] -0.042 | [4] 0.047 | [5] 0.062 | [6] -0.032 | [7] 0.045 | [8] -0.009 | [9] 0.033 | [10] -0.033

TMEM128 (UniProt Q5BJH2)
UniProt Q5BJH2, sequence (Q5BJH2 whole entry, looked up): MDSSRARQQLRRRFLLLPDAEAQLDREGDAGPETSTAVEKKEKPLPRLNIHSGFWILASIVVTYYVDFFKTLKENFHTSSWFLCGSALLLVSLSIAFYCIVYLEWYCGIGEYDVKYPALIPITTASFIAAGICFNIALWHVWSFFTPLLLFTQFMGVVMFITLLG
inactive: [1] 0.083 | [2] 0.01 | [3] -0.082 | [4] -0.011 | [5] -0.023 | [6] -0.045 | [7] 0.019 | [8] -0.062 | [9] -0.006 | [10] -0.006

UTP3 (UniProt Q9NQZ2)
UniProt Q9NQZ2, sequence (Q9NQZ2 whole entry, looked up): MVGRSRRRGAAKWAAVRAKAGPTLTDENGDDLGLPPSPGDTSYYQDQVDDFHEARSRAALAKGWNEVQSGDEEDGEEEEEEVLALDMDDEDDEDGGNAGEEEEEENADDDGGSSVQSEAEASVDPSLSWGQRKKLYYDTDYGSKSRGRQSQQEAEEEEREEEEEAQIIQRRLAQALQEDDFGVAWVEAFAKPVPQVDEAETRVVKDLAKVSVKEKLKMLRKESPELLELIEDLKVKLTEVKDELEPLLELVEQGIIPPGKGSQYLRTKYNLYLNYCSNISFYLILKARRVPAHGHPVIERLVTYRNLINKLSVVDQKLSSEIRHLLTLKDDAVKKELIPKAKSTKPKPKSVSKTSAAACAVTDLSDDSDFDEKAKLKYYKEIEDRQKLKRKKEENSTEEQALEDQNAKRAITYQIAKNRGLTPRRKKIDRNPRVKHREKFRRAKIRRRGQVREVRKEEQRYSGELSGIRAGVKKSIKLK
inactive: [1] 0.232 | [2] -0.1 | [3] 0.173 | [4] 0.067 | [5] 0.094 | [6] 0.104 | [7] 0.238 | [8] -0.106 | [9] 0.23 | [10] 0.051

TRIM23 (UniProt P36406)
inactive: [1] 0.033 | [2] 0.075 | [3] -0.034 | [4] 0.032 | [5] -0.049 | [6] -0.004 | [7] 0.057 | [8] 0.035 | [9] 0.012 | [10] -0.039

TSEN2 (UniProt Q8NCE0)
inactive: [1] -0.014 | [2] -0.186 | [3] -0.044 | [4] -0.024 | [5] -0.042 | [6] -0.009 | [7] 0.007 | [8] -0.005 | [9] -0.068 | [10] -0.049

VPS39 (UniProt Q96JC1)
inactive: [1] 0 | [2] -0.097 | [3] -0.035 | [4] 0.033 | [5] -0.015 | [6] -0.068 | [7] 0.039 | [8] 0.005 | [9] -0.006 | [10] -0.03

TMEM208 (UniProt Q9BTX3)
inactive: [1] -0.047 | [2] -0.02 | [3] -0.039 | [4] 0.003 | [5] -0.142 | [6] -0.023 | [7] -0.045 | [8] -0.099 | [9] 0.145 | [10] -0.164
